# Experimental data taken from PubChem BioAssay AID431 (Sanford-Burnham Center for Chemical Genomics, 2006).
# About 1,100 (1.7%) of roughly 63,000 compounds were called active. The sample as a whole holds a higher share of actives than the screen did. Results with a measured potency or affinity are listed apart. A number with no mark means an inactive call.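 The calls were made as follows: active = compounds whose percent cytotoxicity in the single-dose primary screen, scaled between solvent and toxic-drug controls, exceeds 50; inactive = the rest.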
# Experiment: viability loss of HPDE-C7K cells – cell-based, fluorescence, HTS, primary screen (AID 431);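 also: 0% = DMSO solvent wells and 100% = doxorubicin-treated wells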
# Conditions: HPDE-C7K KRASV12 cells, Alamar Blue viability, 48 h; at 10 µM; active compounds read high
row,SMILES,cytotoxicity
1,Cc1ccc(SCc2[nH]nc3c2C(c2ccc(C)o2)C(C#N)=C(N)O3)cc1 (configuration not stated),10.8%
2,CN1CCN(S(=O)C23CC4CC(CC(C4)C2)C3)CC1 (configuration not stated),-18.9%
3,COc1cccc(-c2cc(C(=O)N3CCN(c4ncccn4)CC3)c3ccccc3n2)c1,15.2%
4,CC(=O)Oc1ccc(N(C(C)=O)S(=O)(=O)c2cccs2)cc1,8.2%
5,Cc1cccc(-n2c(CNC(=O)c3ccc(S(=O)(=O)N4CCCC4)cc3)n[nH]c2=S)c1,-12%
6,COc1ccccc1C(=O)Nc1nc2ccc(S(C)(=O)=O)cc2s1,-0.1%
7,Nc1ccc(-c2nc3ccccc3[nH]2)cc1,-4.1%
8,Cc1cc(NC(=O)C23CCC(C)(C(=O)O2)C3(C)C)no1 (configuration not stated),1.7%
9,Cc1cc(C)cc(NC(=O)CSc2nc3c(c(=O)n2C)SC(C)C3)c1 (configuration not stated),-5.2%
10,Cc1ccc(S(=O)(=O)Cn2nnnc2CN2CCCC3(CCCCC3)C2)cc1,4.3%
11,O=C1C(=O)N(CCOCCO)C(c2ccccn2)/C1=C(\O)c1ccccc1 (configuration not stated),-29.5%
12,O=C(NCN1C(=O)C2C3C=CC(C3)C2C1=O)Nc1nccs1 (configuration not stated),-8.1%
13,CCOC(=O)Cc1csc(NC(=O)c2c(-c3c(F)cccc3Cl)noc2C)n1,-8.5%
14,O=C(CSc1nc(-c2ccccc2)cc(=O)[nH]1)N1CCOCC1,8.9%
15,O=S(=O)(Nc1nc2ccccc2nc1NCc1ccco1)c1ccc(Cl)cc1,20.9%
16,Cn1c(NCCO)nc2c(c1=O)C1(CCCCC1)Cc1ccccc1-2,10.5%
17,C#CCSC1=C(C#N)C(c2cccs2)C(C(=O)OCC)=C(C)N1 (configuration not stated),53.6% (active)
18,NC1=NC2(CCC(c3ccccc3)CC2)n2c(nc3ccccc32)N1 (configuration not stated),68.7% (active)
19,CCCCn1c(C(C)NC(=O)CCC)nc2ccccc21 (configuration not stated),2.5%
20,O=C(Nc1sc2c(c1C(=O)O)CCCCC2)c1ccco1,3.9%
21,CCN(CC)C(=O)CSc1nc(C)cc(-c2cccs2)c1C#N,2.8%
22,CC(C)CCn1cnc2c(cnn2-c2ccc(F)cc2)c1=O,-10.9%
